A selection: hits, their analogues and other compounds. The true share with any hit is near 4.5%.
Rpn11 block = inhibitors of human proteasome Rpn11; human 26S proteasome, Ub4-pepOG fluorescence polarization; 20S core pre-blocked with epoxomicin; inhibition, % at 20 µM; O00487; 360,000 tested, 0.59% active;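 active = inhibition at 20 µM, scaled to each plate's controls, above about 33%, limit read from the data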
TPT1 inh = C. albicans TPT1 enzyme inhibition | recombinant caTPT1, FP RNA substrate dephosphorylation | inhibition, % at 5 µM | 300,000 tested, 0.81% active | AID 1962;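 active = inhibition above the mean of all tested compounds plus 3 SD, set per screening campaign, cut at about 24% in these data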;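 note: plate controls were DMSO alone for no effect and ferristatin control at 100 nM for full effect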
ZTA DNA inh = ZTA (EBV) inhibition in EBNA-1 counter-screen | inhibition, % at 11 µM | 320,000 tested, 0.15% active | ZTA-DNA binding, fluorescence polarization; in the data active = inhibition above about 33%
Target sequence (P03206 whole entry, looked up): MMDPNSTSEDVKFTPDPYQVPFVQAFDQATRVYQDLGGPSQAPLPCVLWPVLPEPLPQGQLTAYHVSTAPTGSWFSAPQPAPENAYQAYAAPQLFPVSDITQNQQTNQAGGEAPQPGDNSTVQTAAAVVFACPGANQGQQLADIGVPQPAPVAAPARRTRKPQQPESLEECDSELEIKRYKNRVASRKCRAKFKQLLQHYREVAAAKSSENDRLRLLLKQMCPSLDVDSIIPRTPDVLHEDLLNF
dFosB act = enhances mouse delta FosB homodimer DNA binding. purified delta FosB, TAMRA-CDK5 oligo fluorescence polarization; percent of positive-control signal above neutral wells. AID 493131. 340,000 tested, 0.99% active. activation, % at 25 µM;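 active = mean activation above about 17%, with every replicate also reaching it, limit read from the data, passing the limit was not always enough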
Target sequence (P13346 whole entry, looked up): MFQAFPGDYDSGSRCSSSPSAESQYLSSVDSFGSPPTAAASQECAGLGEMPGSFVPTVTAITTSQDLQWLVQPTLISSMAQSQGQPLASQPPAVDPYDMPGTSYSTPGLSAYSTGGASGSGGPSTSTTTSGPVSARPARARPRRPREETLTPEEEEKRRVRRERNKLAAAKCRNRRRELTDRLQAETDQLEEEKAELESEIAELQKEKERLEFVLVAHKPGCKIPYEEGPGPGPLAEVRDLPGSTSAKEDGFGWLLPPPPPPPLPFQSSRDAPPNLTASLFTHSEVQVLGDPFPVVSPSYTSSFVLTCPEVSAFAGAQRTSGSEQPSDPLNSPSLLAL
EBNA-1 inhibitor = blocks EBNA-1 binding to DNA. EBNA-1 DNA binding, fluorescence polarization. inhibition, % at 14.8 µM. 300,000 tested, 0.34% active; in the data active = inhibition above about 28%
NR3A LBD binder = modulates the human NR3A ligand-binding domain | NR3A LBD differential scanning fluorimetry, Tm shift; 0% = protein alone, 100% = glycine-bound protein | Tm shift relative to glycine control, % at 25 µM | 340,000 tested, 2.5% active | AID 1259313;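 active = melting temperature shift of at least 10% of the positive control shift, at one fixed dose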
Rpn11 confirm = confirmation of human proteasome Rpn11 inhibitors; shares compounds with Rpn11 block; purified human 26S proteasome, Ub4-pepOG fluorescence polarization; proteasome pretreated with epoxomicin; inhibition, % at 20 µM; 1,900 tested, 29% active
MMP-2 counter = counter-screen for RPN11 inhibitors: inhibition of human MMP-2; shares compounds with Rpn11 block; recombinant MMP-2, FRET peptide cleavage fluorescence; inhibition, % at 20 µM; 1,900 tested, 4% active; AID 602330;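 note: human MMP-2 activated beforehand with APMA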
Thrombin FP = blocks bovine thrombin, flagging nonselective RPN11 hits; inhibition, % at 20 µM; AID 602333; shares compounds with Rpn11 block; 1,900 tested, 13% active; bovine thrombin cleavage of Ub4-pepOG, fluorescence polarization;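 active = mean inhibition at least 40% at 20 µM, or signal 3 deviations below plate average, so some actives read negative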;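 note: plate controls were thrombin with DMSO for no effect and buffer wells lacking thrombin for full effect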
The depositor's hits bear a star; x = not tested or not shown; + = active, no number. Cut-off read from the data, not from the text of the source, unless noted: active = inhibition above about 40%; inactive = the rest.

SMILES	Rpn11 block	TPT1 inh	ZTA DNA inh	dFosB act	EBNA-1 inhibitor	NR3A LBD binder	Rpn11 confirm	MMP-2 counter	Thrombin FP
COc1ccc(Cc2c(-c3ccc(Cl)cc3)nc3c(C)cc(Br)cn23)c(C)c1	44*	x	x	x	x	x	28	23	21
O=C(NCCSCc1ccccc1)c1ccc(C2SCC(=O)N2Cc2ccccc2)cc1 (stereo unspecified)	57*	2	7	-1	5	2	43*	27	16
C=CCN1C(=O)c2ccc(C(=O)NCCc3ccc(F)cc3)cc2C1=O	-2	-1	7	-5	7	2	x	x	x
CSc1ccc(S(=O)(=O)N2CCC(C(=O)Nc3ccccc3C(F)(F)F)CC2)cc1	35*	0	2	1	-4	-3	4	-13	1
CN1/C(=C\C(=O)COC(=O)Cn2nnc(-c3ccccc3)n2)C(C)(C)c2ccccc21	40*	-6	-3	52*	0	1	45*	2	6
O=S(=O)(Nc1ccc(N2CCCCC2)cc1)c1cccs1	6	0	-17	-1	7	x	x	x	x
Cc1cccc(C=Nc2ccc3c4c(cccc24)CC3)c1O	40	10	-11	3	-10	-5	x	x	x
COc1ccc2c(-c3cc4ccc(OCc5ccc(F)cc5)cc4oc3=O)cc(=O)oc2c1	78*	7	7	-8	3	8	16	-43	18
CC1CCC2(CC1)NC(=O)N(CC(=O)Nc1sc3c(c1C(N)=O)CCC3)C2=O (stereo unspecified)	65*	21	1	-13	-3	-4	9	26	3
CO/N=C(/C(=O)N[C@@H]1C(=O)N2C(C(=O)O)=CCS[C@H]12)c1cnc(N)s1	64*	-1	17	x	1	x	85*	37	15
N#Cc1cc(C(=O)c2cc(F)ccc2O)cn(Cc2ccccc2)c1=O	-3	0	-1	-4	-20	-6	x	x	x
CCC(C)Sc1ccc([C@@H]2[C@H]3C(=O)N(CC)C(=O)[C@H]3[C@]3(C(=O)OC)CCCCN23)cc1 (stereo partly specified)	50*	14	0	-5	-3	-1	105*	0	69*
CCCCCCCOC(=O)c1nc(Cl)c(Cl)c(N)c1Cl	-5	-3	14	0	-3	2	x	x	x
COc1ccccc1N(CC(=O)Nc1cccnc1)S(=O)(=O)c1ccccc1	5	3	-6	-7	-16	0	x	x	x
CCOc1ccc(C(=O)N/N=C/c2cc(Cl)ccc2[N+](=O)[O-])cc1	59*	2	-6	-1	0	2	41*	-121	11
O=C(NCCCN1CCCCCC1)c1cc2c(=O)oc3ccccc3c2s1	64*	1	21	-25	11	-4	1	16	-6
COC(=O)c1ccc(/C=N/OCC(=O)NCCc2ccc(OC)c(OC)c2)cc1	33*	-2	-24	0	0	-2	2	-6	-13
O=C1C=C(c2ccc(Oc3ccccc3)cc2)C[C@@H](c2ccc(F)cc2)C1	1	x	10	-6	x	1	x	x	x
O=C(O)c1ccc(N(Cc2ccccc2)S(=O)(=O)c2ccccc2)cc1	4	-1	1	-10	-13	2	x	x	x
Cc1ccc(CN2C(=O)C(=O)N(CC(N)=O)C2=O)cc1	-11	-1	-19	-7	-10	-2	x	x	x
COc1ccc(CN2C(=O)c3cccnc3C2Nc2ccc(C)cc2)cc1 (stereo unspecified)	47*	4	-14	-11	-3	2	-8	-14	-15
COc1ccc(Nc2ncnc3ccccc23)c(OC)c1	-2	-2	-9	0	0	0	x	x	x
COc1ccccc1OCC(=O)N/N=C/c1c(O)ccc2ccccc12	8	1	8	11	2	x	x	x	x
Cn1cccc1-c1cc(C(=O)N/N=C/c2ccc(F)cc2)[nH]n1	1	-4	-8	-9	-8	9	x	x	x
Cc1ccc(SCCc2cc[n+](CC(=O)c3ccccc3)cc2)cc1	38*	2	7	-3	-5	1	2	-7	-9
SMILES	Rpn11 block	TPT1 inh	ZTA DNA inh	dFosB act	EBNA-1 inhibitor	NR3A LBD binder	Rpn11 confirm	MMP-2 counter	Thrombin FP
CCCOc1cccc(C2C(C(=O)c3ccc(C)o3)=C(O)C(=O)N2c2nc(C)c(C(C)=O)s2)c1 (stereo unspecified)	50*	17	-12	-15	14	-10	9	-29	11
O=C(N=NC(=O)c1ccco1)c1ccc2c(O)n(N3C(=O)c4ccccc4C3=O)c(O)c2c1	48*	-1	4	-5	-2	-3	-13	1	-6
Cc1cc(C)cc(NC(=O)C(OC(=O)c2cc[n+]([O-])cc2)c2ccccc2)c1 (stereo unspecified)	2	x	-3	-8	x	2	x	x	x
CC1CCC(NC(=O)CCNS(=O)(=O)c2ccc3c(c2)CCC(=O)N3)CC1 (stereo unspecified)	-1	-1	1	-8	5	6	x	x	x
COc1ccccc1C1SCCN1S(=O)(=O)c1ccccc1 (stereo unspecified)	0	x	x	x	x	x	x	x	x
OC(c1ccc(F)c(F)c1)c1nc(-c2ccoc2)cs1 (stereo unspecified)	8	x	x	x	x	x	x	x	x
Cc1cccc(CSc2cccc3cccnc23)c1	70*	1	0	4	19	8	42*	-20	-6
Cc1nonc1NC(=O)Nc1cccnc1	+	-4	9	2	10	1	1	-9	-14
CC(=O)c1ccc(S(=O)(=O)N2CCN(CC(=O)Nc3ccnn3C3CCCC3)CC2)cc1	3	x	x	-5	x	0	x	x	x
O=C(O)COc1ccccc1/C=N/NC(=O)CSc1nnc(SCc2cccc3ccccc23)s1	-2	0	15	-23	-4	-10	x	x	x
C[C@]12c3[nH]c4cc(-c5ccco5)ccc4c3CCN1C(=O)[C@@H](CC(=O)NCC13CC4CC(CC(C4)C1)C3)C[C@@H]2C(=O)N1CCCCC1	39*	x	x	-17	x	0	-6	5	-10
CC(C)(C)NC(=O)NCc1cccnc1	-4	2	-2	2	-13	0	x	x	x
